# Reference: PubChem BioAssay (NCATS)
# Values without a mark were called inactive. Results filed as inconclusive are left out. Entries that show only a call come without a potency. The source made the active and inactive calls. The call rests on the fitted dose curve; in most records, active means well fitted inhibition curve with a large enough effect; inconclusive means small, poorly fitted or top-dose-only effect; inactive means no such curve, though single readings can be large or run the other way.
# Assay: qHTS assay for measurement of the activity of small molecule inhibitors on Zika virus induced Caspase-3 activity in human astrocytoma cells (AID 1224859)
# Conditions: SNB-19 ZIKV-induced caspase-3/7, luminescence, 6 h; series mostly up to 45.7 µM; activity change, negative = inhibition: at the top concentration
# Procedure, shortened: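 In SNB-19 cells plated at 250 cells/well and grown 16-20 h, compounds were applied 1 h before ZIKV (2 FFU/cell). Six hours later caspase-3/7 luminescence was recorded.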
row,SMILES,Potency
1,COc1ccccc1N1CCN(CCCNc2cc(=O)n(C)c(=O)n2C)CC1,inactive
2,CC(=O)c1ccc(S(=O)(=O)NC(=O)NC2CCCCC2)cc1,inactive
3,CCN(CC)CCOC(=O)c1ccc(N)cc1,inactive
4,O=C1NC(=O)C(c2ccccc2)(c2ccccc2)N1,inactive
5,CC[C@]1(O)C[C@@H]2CN(CCc3c([nH]c4ccccc34)[C@@](C(=O)OC)(c3cc4c(cc3OC)N(C)[C@H]3[C@@](O)(C(=O)OC)[C@H](OC(C)=O)[C@]5(CC)C=CCN6CC[C@]43[C@@H]65)C2)C1,inactive
6,COC(=O)[C@@H]1[C@H]2C[C@H]3c4[nH]c5ccccc5c4CCN3C[C@@H]2CC[C@@H]1O,inactive
7,Cc1cccc(C)c1OCC(C)N (stereo not given),inactive
8,NC(N)=Nc1nc(CSCC/C(N)=N/S(N)(=O)=O)cs1,inactive
9,OC[C@@H](O)[C@H](O)[C@H](O)[C@@H](O)CO,inactive
10,CC(=O)O[C@]1(C(C)=O)CC[C@H]2[C@@H]3C=C(Cl)C4=CC(=O)[C@@H]5C[C@@H]5[C@]4(C)[C@H]3CC[C@@]21C,inactive
11,CC(C)NCC(O)COc1cccc2[nH]ccc12 (stereo not given),inactive
12,O=C(NCCN1CCOCC1)c1ccc(Cl)cc1,inactive
13,CC/C(=C(\c1ccccc1)c1ccc(OCCN(C)C)cc1)c1ccccc1,inactive
14,O=C(O)c1cc(-c2ccccc2)nc2ccccc12,inactive
15,C[C@@H](O)[C@H]1C(=O)N2C(C(=O)O)=C(S[C@@H]3CN[C@H](C(=O)N(C)C)C3)[C@H](C)[C@H]12,inactive
16,Clc1ccc(Cn2c(CN3CCCC3)nc3ccccc32)cc1,inactive
17,O=C(O)CCc1nc(-c2ccccc2)c(-c2ccccc2)o1,inactive
18,CCN(CC)CCNC(=O)c1ccc(N)cc1,inactive
19,CCCNC(=O)NS(=O)(=O)c1ccc(Cl)cc1,inactive
20,CCCCC1C(=O)N(c2ccccc2)N(c2ccccc2)C1=O,inactive
21,CCN1CCC[C@H]1CNC(=O)c1cc(S(N)(=O)=O)ccc1OC,inactive
22,CC1=C(/C=C/C(C)=C/C=C/C(C)=C/C(=O)Nc2ccc(O)cc2)C(C)(C)CCC1,inactive
23,CC(C)(C)c1ccc(C(O)CCCN2CCC(C(O)(c3ccccc3)c3ccccc3)CC2)cc1 (stereo not given),inactive
24,O=C(O)Cc1cccc2ccccc12,inactive
25,NCCS,inactive
26,C[N+](C)(C)CCCCCC[N+](C)(C)C,inactive
27,CN(C)CCC(c1ccccc1)c1ccccn1 (stereo not given),inactive

# Assay: qHTS Screen of the MIPE 4.0 Collection Against Ewings Sarcoma (RDES) (AID 1259252); further: nearly all actives have a fitted effect of over 35% in size; further: potency means the concentration at half of the fitted maximal effect
# Conditions: RD-ES Ewing sarcoma viability, CellTiter-Glo, 48 h; series mostly up to 45.8 µM; viability (percent of control): at the top concentration
# Procedure, shortened: (§1)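 Log-phase cells in RPMI with 5% FBS attached for 4 h, then received compounds as a titration for 48 h at 37C, 5% CO2. Viability was read by CellTiter-Glo luminescence and normalized to DMSO and no-cell wells.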
SMILES,viability (percent of control),Potency
Clc1ccc(CCC(Cn2ccnc2)Sc2c(Cl)cccc2Cl)cc1 (stereo not given),79.8%,
COc1cc2ncnc(Nc3ccc(F)c(Cl)c3)c2cc1OCCCN1CCOCC1,,10.8 µM (active)
COc1ccc(Cc2nccc3cc(OC)c(OC)cc23)cc1OC,,20.9 µM (active)
C[C@@H]1CCN(C(=O)CC#N)C[C@H]1N(C)c1ncnc2[nH]ccc12,115%,

# Assay: qHTS Screen of the MIPE 4.0 Collection Against Ewings Sarcoma (TC32) (AID 1259256); further: nearly all actives have a fitted effect of over 45% in size; further: potency means the concentration at half of the fitted maximal effect
# Conditions: TC32 Ewing sarcoma viability, CellTiter-Glo, 48 h; series mostly up to 45.8 µM; viability (percent of control): at the top concentration
# Procedure, shortened: as §1
SMILES,viability (percent of control),Potency
Clc1ccc(CCC(Cn2ccnc2)Sc2c(Cl)cccc2Cl)cc1 (stereo not given),91.7%,
COc1ccc(Cc2nccc3cc(OC)c(OC)cc23)cc1OC,,23.5 µM (active)
Cn1c(N2CCCCS2(=O)=O)nc(C(=O)NCc2ccc(F)cc2)c(O)c1=O,,23.5 µM (active)
C[C@@H]1CCN(C(=O)CC#N)C[C@H]1N(C)c1ncnc2[nH]ccc12,121%,
